A selection: hits, their analogues and other compounds. The true share with any hit is near 2%.
GC-B act: GC-B (human) receptor activation; P20594; HEK293-GC-B cells, CNP EC30, cGMP TR-FRET; 0% at EC30 CNP, 100% saturating CNP; activation, % at 10 µM; 370,000 compounds, 0.11% hits; AID 1920062;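 active = activation at 10 µM reaching about 35% in either raw or pattern-adjusted values, limit read from the data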
FAS-TE inh: blocks the thioesterase domain of human fatty acid synthase; P49327; recombinant FAS-TE, OMFH fluorogenic substrate, fluorescence endpoint; inhibition, % at 15 µM; 360,000 compounds, 0.67% hits; AID 602261;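 active = compounds whose normalised, plate-corrected inhibition of enzyme fluorescence in the single-dose primary screen is 50% or more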;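 also: 0% = DMSO with enzyme and 100% = substrate without enzyme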
ADAM17 inh: inhibits human ADAM17; P78536; recombinant ADAM17, EDANS/DABCYL FRET peptide cleavage; inhibition, % at 6.95 µM; 370,000 compounds, 0.83% hits;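 active = inhibition above the mean of compounds lying between control limits plus 3 SD, set per campaign, cut at about 8.5% in these data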;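 also: 0% = DMSO-only wells as the low control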
ADAM10 inh: ADAM10 inhibition, QFRET primary screen. O14672. recombinant ADAM10, EDANS/DABCYL FRET peptide cleavage, 3 h. inhibition, % at 7 µM. 370,000 compounds, 0.62% hits. AID 720582;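 active = inhibition above a per-campaign cutoff equal to the mean of compounds falling between control-based bounds plus 3 SD, cut at about 20% in these data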;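 also: 0% = DMSO wells while the 100% control is not disclosed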
NPR1 activator: GC-A (human) enzyme activation | P16066 | HEK293 GC-A cells, cGMP TR-FRET, EC30 ANP; 0% at EC30 ANP, 100% saturating ANP | activation, % at 10 µM | 370,000 compounds, 0.14% hits | AID 1671463; in the data active = activation above about 40%
ADAM10 ctr: inhibits human ADAM10 in ADAM17 exosite counter-screen; shares compounds with ADAM17 inh; recombinant ADAM10, EDANS/DABCYL FRET peptide cleavage, 3 h; inhibition, % at 6.95 µM; 2,900 compounds, 47% hits; AID 743256;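 active = mean inhibition over the triplicate runs exceeds the activity threshold set in the earlier primary screen, cut at about 20% in these data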;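 also: 0% = DMSO wells and 100% = marimastat wells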
ADAM17 confirm: human ADAM17 inhibition, confirmation; 2,900 compounds, 65% hits; recombinant ADAM17, EDANS/DABCYL QFRET peptide cleavage; inhibition, % at 6.95 µM; shares compounds with ADAM17 inh;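 active = mean inhibition across replicates above the hit cutoff set in the primary screen, cut at about 8.5% in these data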;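 also: 0% = DMSO wells and 100% = marimastat wells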
The depositor's hits bear a star; i = inactive; x = no result given; ! = not confirmed by another sample.

SMILES | GC-B act | FAS-TE inh | ADAM17 inh | ADAM10 inh | NPR1 activator | ADAM10 ctr | ADAM17 confirm
O=C(/C=C/c1ccc2c(c1)OCO2)c1ccc(O)cc1O | -4.1 | 5.7 | 9.3* | 0.6 | -0.5 | 7.5 | 5.5
Clc1ccc(OCc2nc(-c3ccccn3)n[nH]2)cc1 | 0.8 | 3.9 | 9.4* | 7.0 | -3.5 | 5.4 | 4.3
COC(=O)[C@]12C[C@H](CC(=O)N3CCCC3)C(=O)N(CCC3=CCCCC3)C1=C[C@H](COCc1ccccc1)O[C@@H]2C | 4.4 | x | -1.9 | 1.0 | 2.9 | x | x
Cc1ccc(NC(=O)C(OC(=O)c2cc(C)oc2C)c2ccccc2)cc1 (centres undefined) | 1.6 | 26.4 | 10.8* | 13.5 | -3.6 | 16.0 | 12.5*
O=C(COc1ccc(Cl)cc1Cl)NCc1ccco1 | -6.5 | 4.3 | -2.2 | -3.6 | -0.1 | x | x
COc1cccc(Oc2ccc(S(=O)(=O)N3CCCC3)cc2[N+](=O)[O-])c1 | 1.3 | 18.7 | 8.7* | 17.8 | 1.0 | 13.1 | 3.0
C#CCN1C(=O)[C@]2(NCCc3c2[nH]c2ccc(OC)cc32)c2cc(F)ccc21 | -0.2 | x | -5.1 | 0.3 | -3.1 | x | x
CCOc1cc(/C=N\NC(=O)c2ccc(NC(=O)C(C)(C)C)cc2)ccc1OC(=O)c1cccc(C)c1 | 4.2 | 24.4 | 3.7 | 4.2 | -8.3 | x | x
CCCC1CCC2(CC1)CCC2OC(=S)Nc1ccccc1Cl (centres undefined) | -0.3 | x | 0.0 | 2.1 | -1.4 | x | x
Nc1nc2ccccc2n1S(=O)(=O)c1ccccc1 | 1.8 | -4.8 | 9.0* | -0.8 | -2.8 | 5.3 | 4.1
Nc1[nH]c(C(=O)c2ccccc2)c(-c2cc(F)ccc2Br)c1C(=O)NCCc1c[nH]c2ccccc12 | -0.4 | x | 10.3* | 13.0 | -7.5 | 25.5* | 15.9*
CCC[C@H]1[C@@H](OC(=O)NCc2ccc(OC)c(OC)c2)CC[C@@]23CCCN2C(=O)CCC[C@@H]13 | -15.0 | x | -3.1 | -2.8 | -11.7 | x | x
CCOC(=O)[C@]12CCCC3=C1N(CCC3)C(=O)[C@@H](CC(=O)NCc1cccc(C(F)(F)F)c1)C2 | -2.5 | x | -5.8 | -5.2 | -1.5 | x | x
CCCCCCCCn1cnc2c(N)c(C)c(C)cc21 | -1.3 | 14.5 | 8.8* | 7.2 | 2.1 | 19.1 | 9.0*
CCCOc1ccc(C2/C(=C(\O)c3c(C)[nH]c(C(=O)OC)c3C)C(=O)C(=O)N2CCN(C)C)cc1 (centres undefined) | -7.4 | -0.2 | 9.9* | -8.1 | 0.9 | 1.7 | 3.2
CCCn1c(O)c(N=NC(=O)CNC(=O)/C=C/c2ccc(OC)cc2)c2ccccc21 | 0.3 | 5.2 | -1.5 | 10.0 | 0.1 | x | x
COc1ccc(Nc2oc(COc3ccc(C)cc3)nc2C#N)cc1 | -1.8 | 24.8 | 6.0 | 19.7 | -1.0 | x | x
CCN(CC)C(=O)CC[C@@H]1CC[C@]2(CCCN(Cc3ccccc3)C2)O1 | 4.2 | x | -5.5 | -23.9 | 2.6 | x | x
COc1ccc(C2Nc3ccccc3C(=O)N2Cc2ccccc2)cc1COc1ccc(NC(C)=O)cc1 (centres undefined) | -14.0 | x | -234.7 | i | -14.9 | x | x
O=S1(=O)c2c(cccc2N2CCSCC2)Oc2ccccc2CN1Cc1cn(Cc2ccc(Cl)cc2)nn1 | 0.4 | x | 4.5 | 7.2 | 0.7 | x | x
OC(COc1ccc(OCc2ccccc2)cc1)CN1CCOCC1 (centres undefined) | 3.0 | -1.4 | 10.5* | 10.0 | 2.0 | 5.9 | 4.4
COc1ccc(NC(=O)c2ccc3c(c2)NC(=O)CS3)cc1 | -6.8 | -6.2 | 9.5* | 4.5 | -0.5 | 9.4 | 6.3
O=C(COc1ccccc1Cl)Nc1cnn(Cc2ccccc2)c1 | -1.2 | 1.5 | 9.4* | 14.7 | -0.2 | 9.6 | 5.9
COC(=O)c1cc(-c2ccc(C)c3ccccc23)c(=O)n2c1CCC2 | 0.1 | x | -7.1 | -39.7 | -0.2 | x | x
COc1ccccc1CNC(=O)C[C@H]1CC[C@H]2[C@H](COc3ccc(NS(=O)(=O)c4ccc(C)cc4)cc3C(=O)N2C)O1 | -3.0 | x | -1.6 | -3.2 | 1.5 | x | x
SMILES | GC-B act | FAS-TE inh | ADAM17 inh | ADAM10 inh | NPR1 activator | ADAM10 ctr | ADAM17 confirm
COCCNC(=O)c1cccc2c(-c3cccc(C(N)=O)c3)coc12 | 12.6 | -4.6 | -0.4 | 2.5 | 7.2 | x | x
CC(C)n1nnnc1C1c2ccccc2OCC(=O)N1Cc1cccc(C(F)(F)F)c1 (centres undefined) | -1.8 | x | -1.8 | -2.8 | -6.1 | x | x
CCCC1CCC2(CC1)CCC2OC(=S)Nc1ccc(Br)cc1 (centres undefined) | -4.5 | x | -1.1 | 4.6 | -0.1 | x | x
CCN(CC(O)CON=C1c2ccccc2-c2ccccc21)S(=O)(=O)c1ccc(C)cc1 (centres undefined) | -14.1 | 31.7 | 9.4* | 17.0 | -14.1 | 22.3* | 16.9*
COc1ccc(C2/C=C\CN(C(=O)c3ccccc3)[C@H](Cc3ccccc3)C(=O)N2Cc2ccc(F)cc2)cc1 (some centres undefined) | -9.2 | 47.9 | 11.2* | 12.9 | -5.4 | 21.2* | 10.6*
O=C(N=C1N(Cc2ccccc2)[C@@H](Cc2ccccc2)[C@]2(C=C3CCCCC3n3c(=O)n(-c4ccccc4)c(=O)n32)N1C(=O)OCc1ccccc1)c1ccccc1 (some centres undefined) | 3.7 | x | -3.3 | -2.0 | 3.3 | x | x
CCO[C@@H]1OC(C(=O)N2CCN(Cc3ccccc3)CC2)=C[C@H](c2ccc(Br)cc2)[C@H]1CCCO | -3.6 | 15.5 | 10.2* | 18.8 | -1.1 | 4.4 | 7.4
COc1ccc(S(=O)(=O)NCC(c2ccco2)N2CCc3ccccc32)cc1 (centres undefined) | -6.6 | 18.9 | 14.1* | 18.3 | -12.9 | 18.1 | 12.4*
COC(=O)[C@@]12CCCCN1[C@H](c1ccc(SC3CCCCC3)c(OC)c1)[C@@H]1C(=O)N(C)C(=O)[C@@H]12 | 5.5 | 29.8 | 10.1* | 15.4 | -0.6 | 29.1* | 17.1*
OC(CN1CCN(c2ncc(C(F)(F)F)cc2Cl)CC1)c1ccccc1 (centres undefined) | 3.9 | 8.4 | 10.0* | 2.5 | 4.8 | -6.7 | -2.6
COc1ccc(OC)c(NC(=O)COC(=O)Cc2ccc(Br)cc2)c1 | -2.4 | 21.7 | 2.3 | 8.5 | -13.0 | x | x
COC(=O)[C@]12C[C@H](CC(=O)N3CCOCC3)C(=O)N(Cc3cccc4ccccc34)C1=C[C@H](C(C)(C)C)O[C@@H]2C | -7.5 | x | -2.1 | -0.5 | -9.7 | x | x
COC(=O)[C@]12C[C@H](CC(=O)NCCc3ccccc3OC)C(=O)N(CCc3ccc(OC)c(OC)c3)C1=C[C@H](C(C)(C)C)O[C@@H]2C | -8.0 | x | 6.8 | 12.8 | -5.5 | x | x
CC1(C(=O)NCc2cccc(C(F)(F)F)c2)CCN1Cc1ccc(-c2ccccc2)o1 (centres undefined) | -2.3 | 26.2 | 12.8* | 13.2 | -4.4 | 15.5 | 10.4*
COC(=O)[C@]12C[C@H](CC(=O)NCc3ccc(C)o3)C(=O)N(Cc3ccc(Cl)cc3Cl)C1=C[C@H](C(C)(C)C)O[C@@H]2C | -1.0 | x | 7.3 | 9.8 | -8.0 | x | x
CC(=O)C1=CCC(c2ccc(Cl)cc2)N(S(=O)(=O)c2ccc(C)cc2)C1 (centres undefined) | 6.8 | 18.6 | 11.8*! | 19.3 | -9.0 | 9.0 | 3.0

Assay outcomes: PubChem BioAssay, several laboratories
